From PubChem BioAssay
NR5A2 inv ag – suppresses constitutive activity of human LRH-1 | O00482 | HEK293T StAR-luciferase reporter, LRH-1 transfected, 24 h | inhibition, % at 3.6 µM | 0.13% of 360,000 active | AID 602396;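 active means inhibition above the mean inhibition of all tested compounds plus 3 SD, cut at about 73% in these data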;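 further: 0% = DMSO wells and 100% = reporter-only cells lacking LRH-1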
Target sequence (O00482 whole entry, looked up): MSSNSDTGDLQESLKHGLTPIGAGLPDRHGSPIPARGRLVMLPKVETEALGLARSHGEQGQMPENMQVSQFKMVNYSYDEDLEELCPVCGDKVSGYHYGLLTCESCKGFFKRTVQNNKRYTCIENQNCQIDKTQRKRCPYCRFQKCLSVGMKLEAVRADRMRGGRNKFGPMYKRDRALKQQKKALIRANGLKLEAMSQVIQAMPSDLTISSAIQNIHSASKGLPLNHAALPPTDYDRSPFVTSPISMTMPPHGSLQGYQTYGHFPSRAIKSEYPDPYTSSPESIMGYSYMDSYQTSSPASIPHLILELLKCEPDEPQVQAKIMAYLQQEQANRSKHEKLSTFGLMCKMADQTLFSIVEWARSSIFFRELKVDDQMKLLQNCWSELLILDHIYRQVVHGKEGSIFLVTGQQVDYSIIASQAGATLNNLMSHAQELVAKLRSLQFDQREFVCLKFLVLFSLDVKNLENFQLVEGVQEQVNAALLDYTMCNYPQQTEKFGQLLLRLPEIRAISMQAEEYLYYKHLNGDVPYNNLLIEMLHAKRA
NCOA3 inh – inhibitors of human steroid receptor coactivator 3 (SRC3); HEK293 GAL4-SRC3 luciferase reporter, luminescence; inhibition, % at 3.6 µM; 0.17% of 360,000 active; AID 588352;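 active means inhibition above a per-campaign cutoff, the mean of all compounds plus 3 SD, cut at about 60% in these data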;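 further: 0% = DMSO-treated cells and 100% = gossypol-treated cells at 36 µM; higher means less SRC3-driven luciferase light from the GAL4 reporter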
NR2F2 inh – NR2F2 (human) inhibition, primary screen; HEK293T NGFI-A luciferase reporter, luminescence; inhibition, % at 8.6 µM; 0.7% of 370,000 active; AID 686940;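 active means inhibition above a per-plate cutoff, mean inhibition of test wells between control levels plus 3 SD, cut at about 38% in these data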;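 further: cells cotransfected with COUP-TFII expression vector driving the NGFI-A reporter; 0% = median of COUP-TF2 test wells and 100% = reporter-only cells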
NCOA2 inhibitor – human SRC2 (NCOA2) inhibition; HEK293 GAL4-SRC2 luciferase reporter, luminescence; inhibition, % at 9 µM; 0.17% of 370,000 active; AID 651957;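 active means inhibition above the mean inhibition of all tested compounds plus 3 SD, set per campaign, cut at about 52% in these data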;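 further: 0% = DMSO treated cells and 100% = cells given Gossypol at 36 µM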
SRC1 inh – human NCOA1 inhibition | Q15788 | HEK293 GAL4-SRC1 luciferase reporter, luminescence | inhibition, % at 3.6 µM | 0.12% of 360,000 active | AID 588354;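 active means inhibition above the campaign mean plus 3 SD, with each screening campaign given its own cutoff, cut at about 60% in these data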;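 further: 0% = DMSO treated cells and 100% = gossypol at 36 µM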
VP16 Luc counter – inhibits VP16 reporter, flagging COUP-TFII antagonist hits | shares compounds with NR2F2 inh | 25% of 2,500 active | HEK293 Gal4-VP16 luciferase reporter, luminescence | inhibition, % at 8.5 µM | AID 687007; in the data active means inhibition above about 13%
NR2F2 inh conf – confirmation of human COUP-TFII (NR2F2) inhibitors; inhibition, % at 8.5 µM; HEK293 NGFI-A luciferase reporter, luminescence; 45% of 2,500 active; shares compounds with NR2F2 inh; AID 687008;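 active means mean inhibition over three repeats above a set limit taken from the earlier primary screen, cut at about 38% in these data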;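 further: 100% = cells given the luciferase reporter alone without the COUP-TF2 vector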
An asterisk follows results filed as active; . = no result shown. A selection: hits, their analogues and other compounds. The true share with any hit is near 0.81%.

SMILES	NR5A2 inv ag	NCOA3 inh	NR2F2 inh	NCOA2 inhibitor	SRC1 inh	VP16 Luc counter	NR2F2 inh conf
Cc1cc(Nc2ccccc2)n(-c2ccccc2)n1	11	5	-2	-13	1	.	.
CN(C)c1ccc(/C=C/c2cc[n+](C)cc2)cc1	6	31	41*	0	18	-15	15
COc1ccc(-c2c[n+](CC(=O)OC3CC(C)CCC3C(C)C)c3n2CCC3)cc1 (stereo not drawn)	45	57	64*	5	10	6	19
COc1ccccc1NS(=O)(=O)c1cc(C(=O)NC2CCN(Cc3ccccc3)CC2)ccc1C	.	.	68*	-21	.	6	45*
C=CCn1c(C)cc(C(=O)CN2C(=O)c3ccccc3S2(=O)=O)c1C	88*	88*	.	.	87*	.	.
Cc1ccc(NC(=O)c2cnn(-c3ccccc3)c2C)cc1	-184	-84	-27	-9	-110	.	.
CCc1nc(NCc2ccccn2)c2oc3ccccc3c2n1	26	26	39*	18	12	-14	15
CCC1CCCCN1S(=O)(=O)c1ccc(NC(=O)c2ccncc2)cc1 (stereo not drawn)	33	12	61*	39	20	7	57*
COc1ccc(CNC(=O)c2cccc(S(=O)(=O)N3CCCCC3)c2)cc1OC	29	6	64*	13	25	3	45*
CC(COc1ccc(C#N)c(F)c1)CN1CCC(C(O)(c2ccccc2)c2ccccc2)CC1 (stereo not drawn)	.	.	1	-5	.	.	.
Cc1cccc(Oc2cc(NC(=O)c3ccccc3)cc([N+](=O)[O-])c2)c1	35	23	50*	30	12	-6	26
O=S(=O)(NCc1ccncc1)c1ccc(F)c(F)c1	6	28	32	25	15	.	.
Cc1cccc(Nc2ncnc3ccc(Br)cc23)c1	15	40	45*	42	31	-8	16
Cc1ccc(C(=O)Nc2cc(C(C)C)c(O)c(C(C)C)c2)cc1	-9	-3	46*	22	2	-5	2
CC1=C(C(=O)N2CCOCC2)CC(CC(=O)NCc2cccc3ccccc23)C(=O)N1Cc1ccc(C(C)(C)C)cc1 (stereo not drawn)	1	11	18	-30	-6	.	.
COCCC1CCCCN1C(=O)c1cc(COc2ccc(-n3cncn3)cc2)on1 (stereo not drawn)	31	28	44*	23	12	1	41*
COc1ccc(N(/N=C2\Sc3ccccc3C2=O)C(C)=O)cc1	-98	-68	-13	-44	-108	.	.
O=C(OC12CCCN(C1)/C(=C/c1ccc(Cl)cc1)C2)c1ccco1 (stereo not drawn)	.	.	-17	2	.	.	.
N/C(=N\OC(=O)c1ccc2ccccc2c1)c1ccccn1	-1	-11	45*	38	-47	-174	-63
c1cncc(CNc2ncnc3ccc(-c4ccoc4)cc23)c1	21	57	38*	25	58	7	17
CC(C)(C)c1ccc(OCCC(=O)NNC(=O)c2ccncc2)cc1	-4	1	1	-7	26	.	.
CN(C)c1ccc(Nc2ncnc3ccc(Br)cc23)cc1	-35	43	38*	28	40	-6	6
O=C1CCCN2N=C(SCC(=O)Nc3cccc(C(F)(F)F)c3)SC2=N1	27	18	53*	26	20	0	50*
CCCn1c(SC(C)C(=O)N2CCOCC2)nc2ccc(Br)cc2c1=O (stereo not drawn)	13	-1	7	4	7	.	.
O=C(CSc1nnc(NC(=O)C2CC2)s1)Nc1ccccc1Cl	-11	-3	2	6	4	.	.
SMILES	NR5A2 inv ag	NCOA3 inh	NR2F2 inh	NCOA2 inhibitor	SRC1 inh	VP16 Luc counter	NR2F2 inh conf
NC(N)=NCC(O)CN(c1ccccc1)c1ccccc1 (stereo not drawn)	-17	4	18	3	-3	.	.
CC(=O)N[C@@H](C)c1nc2ccccc2n1CCCN1CCN(c2nc(-c3ccc(C)cc3)cs2)CC1	16	-8	62*	20	-2	-11	48*
O=C(NCC1COc2ccccc2O1)c1ccc(NC(=O)c2cccc(F)c2)cc1 (stereo not drawn)	.	.	4	-4	.	.	.
CN1CCN(Cc2c(O)ccc3occ(C(=O)c4ccccc4)c23)CC1	-3	6	16	-19	1	.	.
CCN(C1CCCCC1)S(=O)(=O)c1ccc(S(=O)(=O)NCCc2ccncc2)cc1	-15	19	-6	16	10	.	.
Cc1nnc(SCC(=O)N2CCC(c3noc4ccc(F)cc34)CC2)s1	21	63*	49*	46	62*	5	19
Cn1cc([N+](=O)[O-])c(C(=O)Nc2cc(Oc3ccccc3)cc([N+](=O)[O-])c2)n1	-23	11	1	9	-25	.	.
COC(=O)C(CO)Nc1ncnc2onc(-c3ccc(F)cc3)c12 (stereo not drawn)	-4	-3	4	-9	-9	.	.
O=S1(=O)CCSC[C@@H](CN2CCCC2)N1	.	.	-11	2	.	.	.
N=c1ccn(Cc2ccc(Cl)c(Cl)c2)cc1	9	3	49*	16	6	-6	12
Cc1ccc2oc(-c3cccc(NC(=S)NC(=O)c4cccs4)c3)nc2c1	-19	-25	-28	-29	-24	.	.
COc1cc(OC)c(N(C)S(=O)(=O)c2cccc(C(=O)OCC(=O)c3c[nH]c4ccccc34)c2)cc1Cl	15	17	62*	32	16	6	53*
Clc1cccc(CNc2nnnn2-c2ccccc2)c1	10	9	39*	26	-41	2	6
CCOC(=O)Oc1c(OC)cc(C(=O)O[C@@H]2C[C@@H]3CN4CCc5c([nH]c6cc(OC)ccc56)[C@H]4C[C@@H]3[C@H](C(=O)OC)[C@H]2OC)cc1OC	-5	18	50*	6	16	-12	43*
Cn1c(=O)c2cc(S(=O)(=O)N3CCN(c4ccccc4Cl)CC3)ccc2n(C)c1=O	.	.	0	7	.	.	.
COc1ccc(CNC(=O)COC(=O)c2cc(S(=O)(=O)N3CCOCC3)ccc2O)cc1OC	-17	3	4	-20	3	.	.
CC(=O)C(Sc1ccc2nnc(-c3ccc(F)cc3)n2n1)C(C)=O	21	21	21	25	9	.	.
Cc1ccc(C)c(OCc2cc(C(=O)NC3CCN(Cc4ccccc4)CC3)no2)c1	22	1	48*	24	-6	1	21
COc1cccc2cc(C(=O)NC(C)c3ccccc3)c(=O)oc12 (stereo not drawn)	4	-18	-23	-1	-7	.	.
